MCF10A rereplic = induces DNA re-replication in MCF 10a normal breast cells; hit rate 2.9% among 350,000; MCF 10A DNA re-replication, Hoechst nuclear intensity, 48 h; Potency, µM (highest dose often 46.1 µM), for inactives: top-dose activity, positive = re-replication, usual class: activators; also: % of control where 0% means no effect; nearly all actives have a fitted effect of over 50% in size
HT1080 IDH1KD tx = HT-1080 IDH1 knockdown cell toxicity (counter line) | HT-1080 IDH1 knockdown viability, ATP luminescence, 48 h | hit rate 2% among 360,000 | Potency, µM (series often up to 46.1 µM), for the others: at the highest dose activity, negative = toxicity, usual class: cytotoxic;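 also: 0% = DMSO wells and -100% = cell-free medium wells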
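Luminescent ATP read-out (CellTiter-Glo, 10 min at room temperature) after 48 h compound exposure at 37 °C gave viability of IDH1-knockdown HT-1080 cells. Activity was normalised to DMSO and cell-free wells, then fitted as concentration-response curves.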
KB-V1 MDR tox = KB-V1 MDR subline cytotoxicity; KB-V1 MDR cells viability, CellTiter-Glo, 72 h; Potency, µM (top dose mostly 46.1 µM), actives largely listed as cytotoxic; hit rate 3.4% among 400,000; also: % is scaled to controls: 0 for no effect and ±100 for the full control effect; nearly all actives have a fitted effect of over 60% in size
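Compound-treated KB-V1 multidrug-resistant cells, 72 h, 37 degrees C; viability by CellTiter-Glo. Fitted qHTS curves give the values.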
SW480 rerep = inducers of DNA re-replication in SW480 colon cancer cells. SW480 DNA re-replication, Hoechst DNA content imaging, 48 h. Potency, µM (series often up to 46.1 µM), for the others: at the highest dose re-replication activation, actives largely listed as activators. hit rate 1.8% among 340,000; also: % of control where 0% means no effect; nearly all actives have a fitted effect of over 55% in size
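Readout is total intensity of Hoechst-stained nuclei, excited at 405 nm and collected at 500-530 nm. Compound treatment lasted 48 hr at 37 C in 5% CO2 before staining.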
KB-3-1 cytotox = KB-3-1 parental cell cytotoxicity. hit rate 1.4% among 400,000. Potency, µM (series often up to 46.1 µM), actives largely listed as cytotoxic. AID 1347075. KB-3-1 viability, CellTiter-Glo ATP luminescence, 72 h; also: % is scaled to controls: 0 for no effect and ±100 for the full control effect; nearly all actives have a fitted effect of over 60% in size
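72 h, 37 °C compound treatment of KB-3-1 parental cells; CellTiter-Glo added, 10 min, luminescence read. Data corrected against DMSO-only plates and normalized before curve fitting.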
HT1080-NT tox = kills 2HG-producing HT-1080-NT fibrosarcoma cells. HT-1080-NT fibrosarcoma viability, CellTiter-Glo ATP luminescence, 48 h. Potency, µM (doses to about 46.1 µM), for inactives: at the top dose activity, negative = less viability, hits mostly cytotoxic. hit rate 1.6% among 360,000. AID 686970;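 also: NT is the 2HG producing partner of a matched IDH1 knockdown line; 0% = DMSO-treated cells and -100% = media-only wells without cells; nearly all actives have a fitted effect of over 55% in size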
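Fibrosarcoma NT cells, 750 per well in 5% FBS RPMI, were exposed to compound for 48 hours. Viability: CellTiter-Glo luminescence.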
Numbers without * were called inactive; i = inactive; ? = inconclusive; · = no result shown; ! = not confirmed by another sample; [ ] = another dose, or the depositor's remark. Rows were chosen to be rich in hits. Some 8% of all compounds tested hit in one or more screens of this group. Calls follow the shape of the dose curve; as a rule, active = well fitted curve in the direction sought with a large enough effect; inconclusive = small, poorly fitted or top-dose-only effect, or another doubt; inactive = no such curve, though single readings can be large; an effect the other way counts as inactive or inconclusive. Potency is read from the fitted curve at half-maximal effect.

SMILES	MCF10A rereplic	HT1080 IDH1KD tx	KB-V1 MDR tox	SW480 rerep	KB-3-1 cytotox	HT1080-NT tox
CS(=O)(=O)N(CC(=O)NCCSCc1c(F)cccc1Cl)c1ccc2c(c1)OCO2	-1%	-17%	?	-4%	i	-12%
O=C(Nc1ccc2nc([C@@H]3O[C@H](CO)[C@@H](O)[C@H](O)[C@H]3O)[nH]c2c1)NC(c1ccccc1)c1ccccc1	·	4%	i	·	i	13%
Cc1cc(=O)oc2cc(O)cc(O)c12	7%	1.6µM*	i	?	?	-30%
COc1ccc(OC)c(Nc2cc(C(=O)NCCCN3CCOCC3)c3ccccc3n2)c1	13%	?	18µM*	8%	i	-30%
COCCCNc1nnc(Cc2ccc(Cl)cc2)c(=O)[nH]1	0.52µM*	?	i	?	?	0.92µM*
COc1cc(N=c2c([N+](=O)[O-])nn(-c3ccc4c(c3)OCCO4)n2O)cc(OC)c1	21µM*	?	6.5µM*	?	?	-19%
COCCN(Cc1ccco1)C(=O)c1cc2c(Cl)nc3ccc(C)cc3c2s1	·	·	i	·	i	·
COc1cc(-c2cnc3c(NC=O)cc(-c4cccnc4)cn23)cc(OC)c1OC	·	?	13µM*	·	10µM*	?
CCOc1ccccc1NC(C)C(=O)Nc1cc(C(F)(F)F)ccc1N1CCOCC1 (stereo not given)	11%	-24%	5.8µM*	-32%	?	-3%
O=C(Nc1cccc(Cl)c1)Nc1nnc(-c2ccncc2)s1	5.8µM*	10µM*	?	12µM*	13µM*	?
Cc1ccc(Cc2c(-c3ccco3)nc3c(C)cc(Br)cn23)cc1	·	15µM*	?	·	?	26µM*
Cn1c2ccccc2c2ncn(CCC3=CCCCC3)c(=O)c21	?	-19%	16µM*	2%	i	-17%
COc1cc(NS(=O)(=O)c2ccc(C)cc2)c2c(c1N)C(=O)c1ccccc1C2=O	·	-3%	i	·	i	1%
CC(C)C(=O)N(c1cc2sc(=O)oc2c2ccccc12)S(=O)(=O)c1cccs1	?	?	?	21%	i	11µM*
COc1ccc(C)cc1NS(=O)(=O)c1ccc2c(c1)[C@H]1C=CC[C@H]1[C@@H](c1cccc(Cl)c1)N2	·	·	i	·	i	·
CCOC(=O)N(C(=O)c1ccccc1)c1ccccc1	·	·	i	·	i	·
CCN1C(=O)c2cccc3c(Cl)ccc(c23)C1=O	6%	22%	i	?	i	22%
CCOC(=O)c1c(C)c(C(=O)NCc2ccc3c(c2)OCO3)c(C)n1CC	-3%	-5%	i	-2%	i	0%
COc1ccc(C(=O)/C(C#N)=N/Nc2ccc([N+](=O)[O-])cc2)cc1	?	5.8µM*	8.2µM*	?	2.3µM*	?
COc1ccc(NC(=O)CCCN2C(=O)CCn3nc(-c4cn(C)c5ccccc45)cc32)cc1	·	·	i	·	i	·
Cc1cccn2c(=O)nc(SCC(=O)NCCc3ccccc3)nc12	-2%	-2%	i	-6%	i	-4%
COc1ccccc1CNc1nc2cc(-c3ccc(OC)c(OC)c3)sc2c(=O)n1C	·	-11%	9.2µM*	·	?	-24%
CC(C)CN=C(NS(=O)(=O)c1ccccc1)C(Cl)(Cl)Cl	2.9µM*	6.5µM*	?	6.5µM*	8.2µM*	6.5µM*
CC1=CC(C)(C)NC(=S)N1c1cccc(C)c1	?	8.9µM*!	i	22%	i	8.9µM*!
N#CCC(=O)Nc1nc(-c2ccc3c(c2)OCCO3)cs1	23µM*	-1%	i	?	i	-1%
SMILES	MCF10A rereplic	HT1080 IDH1KD tx	KB-V1 MDR tox	SW480 rerep	KB-3-1 cytotox	HT1080-NT tox
O=S(=O)(Nc1ccc(N=Nc2ccccc2)cc1)c1ccccc1	?	-15%	3.3µM*	0%	i	15%
Cc1ccc(-c2nc(CS(=O)(=O)CC(=O)N3CCN(c4cccc(C)c4C)CC3)c(C)o2)cc1	·	·	i	·	i	·
COc1ccc(CCNC(=O)CCCCn2c(=O)c3ccccc3n(Cc3cccc(C)c3)c2=O)cc1OC	·	·	i	·	i	·
Cn1nc(C(C)(C)C)cc1C(=O)N1CCCCC1c1cc(C(=O)NCc2ccccc2)no1 (stereo not given)	·	?	9.2µM*	·	?	-2%
CCNc1cc2c(cc1O)CCC1C2CCC2(C)C(O)CCC12 (stereo not given)	?	-11%	?	?	?	-9%
Cc1ccc(S(=O)(=O)c2cnc(SCC(=O)Nc3cc(C)cc(C)c3)nc2N)cc1	·	·	?	·	i	·
Cc1ccc(C2NC(=O)c3ccccc3N2)c(C)c1 (stereo not given)	6.5µM*	18µM*	5.8µM*	?	3.7µM*	7.3µM*
COc1cc2ccccc2cc1C(=O)Nc1ccc2oc(-c3ccc(F)cc3Cl)nc2c1	·	·	i	·	?	·
CC(=O)Oc1ccc(-c2nc(-c3ccccc3)no2)cc1	·	·	i	·	?	·
Oc1ccc(Cl)cc1CNCc1ccc(C(F)(F)F)cc1	1%	12%	i	2%	i	13%
Cc1ccc(N(CC(=O)N2CCN(c3ccc(Cl)cc3)CC2)S(=O)(=O)c2c(C)noc2C)cc1	·	·	i	·	?	·
Cc1cc(C)c(S(=O)(=O)N2CCN(C(=O)c3cc4ccccc4oc3=O)CC2)c(C)c1	?	-1%	i	-11%	i	-3%[9.24 µM]
COc1ccc2c(C)c(Cc3ccccc3)c(=O)oc2c1OC	-1%	6%	?	-11%	i	10%
CCc1ccc(C(=O)CSc2nc(-c3ccccc3)nc3c2CCCC3)cc1	·	·	i	·	i	·

Assay outcomes (PubChem BioAssay)
